Source: PubChem BioAssay (EPA / NIEHS)
Inconclusive results are not listed. Activity calls are given as the source filed them. Rule for the calls: active = hit-call score of the fitted dose curve at least 0.9, where 1 is the maximum; inconclusive = response in the unintended direction; inactive = score below 0.9.

molecular target: Nuclear receptor subfamily 1 group I member 2 (Homo sapiens) (UniProt O75469); test: NVS_NR_hPXR: NovaScreen (NVS) Nuclear Receptor Binding Assay for human Pregnane X Receptor (PXR) (AID 2283365);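 note: a drop in FRET signal versus DMSO baseline means the compound binds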
Sequence (O75469 whole entry, looked up): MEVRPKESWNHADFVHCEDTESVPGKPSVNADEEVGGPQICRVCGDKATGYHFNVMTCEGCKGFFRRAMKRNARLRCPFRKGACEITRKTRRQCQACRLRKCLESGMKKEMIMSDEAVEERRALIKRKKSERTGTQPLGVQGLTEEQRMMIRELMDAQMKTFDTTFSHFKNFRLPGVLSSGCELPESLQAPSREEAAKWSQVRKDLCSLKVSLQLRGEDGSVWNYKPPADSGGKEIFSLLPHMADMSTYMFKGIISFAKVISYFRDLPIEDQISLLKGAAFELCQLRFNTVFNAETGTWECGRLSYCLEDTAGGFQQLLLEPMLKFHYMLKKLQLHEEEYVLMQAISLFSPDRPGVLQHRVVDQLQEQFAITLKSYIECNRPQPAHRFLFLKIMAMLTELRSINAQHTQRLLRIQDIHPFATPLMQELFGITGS
Protocol: NVS_NR_hPXR is a biochemical, single-readout assay that uses extracted gene-proteins in a cell-free assay. Measurements were taken 2 hours after chemical dosing in a 384-well plate.NVS_NR_hPXR is one of one assay component(s) measured or calculated from the NVS_NR_hPXR assay. It is designed to make measurements of fluorescent resonance energy transfer, a form of binding reporter, as detected with fluorescent resonance energy transfer signals by Time-Resolved Fluorescence Resonance Energy Transfer (TR-FRET) technology.Data from the assay component NVS_NR_hPXR was analyzed into 1 assay endpoint. This assay endpoint, NVS_NR_hPXR, was analyzed in the positive analysis fitting direction relative to DMSO as the negative control and baseline of activity. Using a type of binding reporter, loss-of-signal activity can be used to understand changes in the binding as they relate to the gene NR1I2. Furthermore, this assay endpoint can be referred to as a primary readout, because the performed assay has only produced 1 assay endpoint. To generalize the intended target to other relatable targets, this assay endpoint is annotated to the nuclear receptor intended target family, where the subfamily is non-steroidal.
Binding assays used specific radioligands (tritiated, iodinated) with non-radioactive competitive displacement ligands in agonist or antagonist protocols (as indicated) and various reference compounds and inhibitors to titrate specific binding to receptors and transporters. Most enzyme assays (CYPs, kinases, phosphatases, proteases, HDACs) used recombinant protein and specific substrates (fluorescence mostly, some colorimetric and radioactive) and inhibitors, followed by a biochemical separation of substrate and product. All assays for the biochemical HTS were initially run in duplicate at a single concentration (10 uM for CYP450 assays and 25 uM for all others). […] Each assay was run with positive and negative controls, and concurrent controls on every plate. The follow-up (secondary) screen tested active chemical-pairs in concentration series, as well as a few additional assays not tested in the primary screen, some selected negative inactives, and several cases re-run in the concentration series for confirmatory purposes.

SMILES | outcome | AC50
O=S1(=O)OC(c2ccc(O)cc2)(c2ccc(O)cc2)c2ccccc21 | inactive | –
COC(=O)c1c(C)cc(O)c(C)c1O | inactive | –
CCCCC/C=C\C/C=C\CCCCCCCC(=O)OC | inactive | –
O=c1cc(-c2ccccc2)oc2ccccc12 | inactive | –
CCCCC(CC)CCC(CC(C)C)OS(=O)(=O)O (stereo not given) | – | 2.49 µM (active)
CCN(CCC#N)c1ccc(N=Nc2c(Cl)cc([N+](=O)[O-])cc2Cl)cc1 | – | 0.433 µM (active)
Cc1ccc(N/N=c2\c(=O)cc/c(=N/Nc3ccc(S(=O)(=O)O)cc3)c2=O)c(C)c1 | – | 2.79 µM (active)
Oc1ccc(Cl)cc1Cc1cc(Cl)ccc1O | – | 16.8 µM (active)
C1CN(SSN2CCOCC2)CCO1 | inactive | –
CC(C)C1=CC2=CC[C@@H]3[C@](C)(CCC[C@@]3(C)C(=O)O)[C@H]2CC1 | – | 16 µM (active)
CCCCCCCCCCCCCOP(=O)(O)O | inactive | –
CC/C=C\C/C=C\C/C=C\CCCCCCCC(=O)O | – | 3.05 µM (active)
CC(=O)OC(C)C | inactive | –
CC(C)c1ccc2c(C(C)C)cc(C(C)C)c(S(=O)(=O)O)c2c1 | – | 0.393 µM (active)
CCCCCCCC/C=C\CCCCCCCC(=O)OCCO | inactive | –
